What all share (parameters): scale not given: direction of the effect not stated beside the values
Experiment [1] addresses Protein translocase subunit SecA (Escherichia coli (strain K12)) (UniProt P10408). Briefly: Assay to Identify E. coli SecA ATPase Inhibitors. The format is functional. The conditions noted are these: 30 µM.
The target of experiment [2] is T1, Ubiquitin-activating enzyme e1, putative (Leishmania donovani (strain BPK282A1)) (UniProt E9BSI1).
T1 sequence (whole entry): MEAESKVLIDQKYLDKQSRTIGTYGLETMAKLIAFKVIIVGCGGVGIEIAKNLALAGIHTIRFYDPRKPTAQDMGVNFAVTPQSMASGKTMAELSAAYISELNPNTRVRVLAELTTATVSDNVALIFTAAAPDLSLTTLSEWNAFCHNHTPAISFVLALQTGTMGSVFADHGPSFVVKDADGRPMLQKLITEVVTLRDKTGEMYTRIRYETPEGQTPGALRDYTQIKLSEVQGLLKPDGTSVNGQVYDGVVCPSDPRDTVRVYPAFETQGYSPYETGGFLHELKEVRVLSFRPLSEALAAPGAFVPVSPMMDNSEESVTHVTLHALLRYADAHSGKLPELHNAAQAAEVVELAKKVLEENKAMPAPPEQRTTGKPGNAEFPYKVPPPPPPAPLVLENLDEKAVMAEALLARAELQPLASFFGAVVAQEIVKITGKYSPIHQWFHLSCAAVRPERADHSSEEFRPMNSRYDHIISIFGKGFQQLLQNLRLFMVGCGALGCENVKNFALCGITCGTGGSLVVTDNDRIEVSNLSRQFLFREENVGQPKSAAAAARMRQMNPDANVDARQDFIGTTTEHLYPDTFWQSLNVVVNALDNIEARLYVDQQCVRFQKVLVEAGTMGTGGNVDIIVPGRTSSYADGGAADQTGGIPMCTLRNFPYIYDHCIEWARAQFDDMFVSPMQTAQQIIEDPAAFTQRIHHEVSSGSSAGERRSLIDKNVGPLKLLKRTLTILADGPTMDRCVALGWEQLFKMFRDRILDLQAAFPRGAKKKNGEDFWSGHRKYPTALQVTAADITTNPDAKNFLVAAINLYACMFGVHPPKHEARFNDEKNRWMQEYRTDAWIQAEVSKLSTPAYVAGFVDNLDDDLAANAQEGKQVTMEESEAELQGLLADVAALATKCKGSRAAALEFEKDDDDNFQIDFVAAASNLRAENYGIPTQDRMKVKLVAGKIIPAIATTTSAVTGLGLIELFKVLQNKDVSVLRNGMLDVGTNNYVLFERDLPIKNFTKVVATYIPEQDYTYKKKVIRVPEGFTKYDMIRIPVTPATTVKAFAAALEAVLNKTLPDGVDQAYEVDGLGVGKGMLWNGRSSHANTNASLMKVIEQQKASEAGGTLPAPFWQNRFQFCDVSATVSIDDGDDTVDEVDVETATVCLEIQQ
Description: Leishmania donovani Ubiquitin Activating Enzyme (LdE1). The settings on record: 30 µM. The class given is functional.

Experiment [3] addresses AMP-activated protein kinase, AMPK (Homo sapiens) (UniProt P54646+O43741+P54619+Q9UGJ0+Q9Y478+Q13131+Q9UGI9). Description: AMP-dependent Kinase enzyme assay. An in vitro enzyme assay that detects ADP turnover that is directly proportional to AMPK activity. This uses naive AMPK that is activated during the assay with MK-8722. The format is functional. The settings on record: 30 µM.

Experiment [4] deals with Sialic acid-binding Ig-like lectin 9 (Homo sapiens) (UniProt Q9Y336). Briefly: Hs-Siglec9 ALPHAscreen SOP 20170721. The settings on record: 10 µM.
Chain of Sialic acid-binding Ig-like lectin 9 (Homo sapiens) (Q9Y336 whole entry): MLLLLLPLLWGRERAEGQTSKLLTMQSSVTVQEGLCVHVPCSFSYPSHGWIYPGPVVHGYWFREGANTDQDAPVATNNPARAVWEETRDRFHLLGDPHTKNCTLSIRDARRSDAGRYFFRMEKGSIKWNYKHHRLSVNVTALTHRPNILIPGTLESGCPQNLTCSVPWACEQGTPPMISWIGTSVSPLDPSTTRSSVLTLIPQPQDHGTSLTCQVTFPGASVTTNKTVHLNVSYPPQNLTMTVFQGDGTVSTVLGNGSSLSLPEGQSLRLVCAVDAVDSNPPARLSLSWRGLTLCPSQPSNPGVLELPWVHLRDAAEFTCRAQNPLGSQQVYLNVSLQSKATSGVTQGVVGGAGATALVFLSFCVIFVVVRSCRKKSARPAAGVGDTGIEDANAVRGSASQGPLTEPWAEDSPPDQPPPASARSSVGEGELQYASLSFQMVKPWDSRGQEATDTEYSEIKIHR
The test system of another experiment is Trypanosoma cruzi. Description: Trypanosoma cruzi phosphomannomutase and mannose-1-phosphate guanylyltransferase assay. The conditions noted are these: 10 µM. The format is functional.
Experiment [5] addresses T2, Arginase-2, mitochondrial (Homo sapiens) (UniProt P78540).
T2 sequence (whole entry): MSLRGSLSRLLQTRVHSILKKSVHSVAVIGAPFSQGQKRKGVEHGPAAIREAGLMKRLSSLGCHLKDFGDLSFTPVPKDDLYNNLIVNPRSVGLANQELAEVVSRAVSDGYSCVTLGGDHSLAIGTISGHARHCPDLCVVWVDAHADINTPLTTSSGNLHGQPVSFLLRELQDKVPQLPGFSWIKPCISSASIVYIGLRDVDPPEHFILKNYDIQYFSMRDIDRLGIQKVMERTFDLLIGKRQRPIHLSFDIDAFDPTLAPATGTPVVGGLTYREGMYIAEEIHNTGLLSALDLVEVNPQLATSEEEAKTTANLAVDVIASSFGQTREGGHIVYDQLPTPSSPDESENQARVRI
Briefly: in vitro enzyme assay to detect the production of urea directly proportional to the activity of Arginase II. Further: in the data most compounds retested in dose-response had high values. The class given is functional. The settings on record: 33.3 µM.

In experiment [6] the target is T3, Proteasome subunit beta (Trypanosoma cruzi) (UniProt O96673).
T3 sequence (whole entry): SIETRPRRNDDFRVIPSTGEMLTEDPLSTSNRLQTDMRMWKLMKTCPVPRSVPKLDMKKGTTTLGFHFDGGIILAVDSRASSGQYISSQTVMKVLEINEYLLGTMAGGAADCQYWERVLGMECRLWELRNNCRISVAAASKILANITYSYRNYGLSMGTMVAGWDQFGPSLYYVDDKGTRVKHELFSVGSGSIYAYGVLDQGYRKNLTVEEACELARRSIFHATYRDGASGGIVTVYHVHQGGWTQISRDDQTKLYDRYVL
Briefly: Trypanosoma cruzi proteasome chymotrypsin-like activity (TcProtChymo) assay. Further: in the data most compounds retested in dose-response had high values. The format is functional. The conditions noted are these: 9.37 µM.

The species named for another experiment is Homo sapiens. Description: To identify inhibition of the IFN signalling (Jak-Stat) pathway via expression of an eGFP reporter gene under the control of an IFN-stimulated response element (ISRE) containing MxA promoter. The class given is functional. The settings on record: 30 µM. (In general: In a reporter assay the amount or activity of a reporter protein is the signal.)

Experiment [7] addresses T4, Tyrosyl-tRNA synthetase, putative (Trypanosoma cruzi (strain CL Brener)) (UniProt Q4DSP6).
T4 sequence (whole entry): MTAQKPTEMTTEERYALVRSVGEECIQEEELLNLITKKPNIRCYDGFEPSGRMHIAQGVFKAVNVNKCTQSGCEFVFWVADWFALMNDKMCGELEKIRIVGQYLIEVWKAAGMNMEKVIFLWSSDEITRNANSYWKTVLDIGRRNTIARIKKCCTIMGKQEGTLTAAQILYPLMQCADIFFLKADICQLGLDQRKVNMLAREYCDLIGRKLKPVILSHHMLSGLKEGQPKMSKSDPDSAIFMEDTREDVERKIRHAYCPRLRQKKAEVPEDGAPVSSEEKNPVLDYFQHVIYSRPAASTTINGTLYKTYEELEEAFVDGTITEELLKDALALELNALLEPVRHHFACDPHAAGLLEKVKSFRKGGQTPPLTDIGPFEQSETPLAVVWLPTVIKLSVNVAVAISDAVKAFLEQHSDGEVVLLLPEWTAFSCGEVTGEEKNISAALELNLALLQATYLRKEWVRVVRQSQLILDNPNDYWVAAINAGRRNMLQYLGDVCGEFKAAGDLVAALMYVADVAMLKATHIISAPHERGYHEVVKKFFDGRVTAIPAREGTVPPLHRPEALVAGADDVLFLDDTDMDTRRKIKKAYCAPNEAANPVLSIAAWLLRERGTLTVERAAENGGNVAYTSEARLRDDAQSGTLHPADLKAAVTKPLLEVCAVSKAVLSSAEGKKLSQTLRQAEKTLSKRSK
Description: Trypanosoma cruzi tyrosyl tRNA synthetase (TcYRS) _High Tyrosine SOP. Further: in the data most compounds retested in dose-response had high values. The format is functional. The settings on record: 30 µM.

Experiment [8] has as its target T4, Tyrosyl-tRNA synthetase, putative (Trypanosoma cruzi (strain CL Brener)). Description: Trypanosoma cruzi tyrosyl tRNA synthetase (TcYRS) SOP. The class given is functional. The settings on record: 30 µM.
Experiment [9] has as its target Chromo domain-containing protein 1 (Saccharomyces cerevisiae (strain ATCC 204508 / S288c) (Baker's yeast)) (UniProt P32657). Description: ScCHD-1 Enzyme Inhibition Assay. Further: in the data most compounds retested in dose-response had high values. The class given is functional. The settings on record: 30 µM.

For some of these results: Measured potencies and affinities stand elsewhere.

Chain of Protein translocase subunit SecA (Escherichia coli (strain K12)) (P10408 whole entry): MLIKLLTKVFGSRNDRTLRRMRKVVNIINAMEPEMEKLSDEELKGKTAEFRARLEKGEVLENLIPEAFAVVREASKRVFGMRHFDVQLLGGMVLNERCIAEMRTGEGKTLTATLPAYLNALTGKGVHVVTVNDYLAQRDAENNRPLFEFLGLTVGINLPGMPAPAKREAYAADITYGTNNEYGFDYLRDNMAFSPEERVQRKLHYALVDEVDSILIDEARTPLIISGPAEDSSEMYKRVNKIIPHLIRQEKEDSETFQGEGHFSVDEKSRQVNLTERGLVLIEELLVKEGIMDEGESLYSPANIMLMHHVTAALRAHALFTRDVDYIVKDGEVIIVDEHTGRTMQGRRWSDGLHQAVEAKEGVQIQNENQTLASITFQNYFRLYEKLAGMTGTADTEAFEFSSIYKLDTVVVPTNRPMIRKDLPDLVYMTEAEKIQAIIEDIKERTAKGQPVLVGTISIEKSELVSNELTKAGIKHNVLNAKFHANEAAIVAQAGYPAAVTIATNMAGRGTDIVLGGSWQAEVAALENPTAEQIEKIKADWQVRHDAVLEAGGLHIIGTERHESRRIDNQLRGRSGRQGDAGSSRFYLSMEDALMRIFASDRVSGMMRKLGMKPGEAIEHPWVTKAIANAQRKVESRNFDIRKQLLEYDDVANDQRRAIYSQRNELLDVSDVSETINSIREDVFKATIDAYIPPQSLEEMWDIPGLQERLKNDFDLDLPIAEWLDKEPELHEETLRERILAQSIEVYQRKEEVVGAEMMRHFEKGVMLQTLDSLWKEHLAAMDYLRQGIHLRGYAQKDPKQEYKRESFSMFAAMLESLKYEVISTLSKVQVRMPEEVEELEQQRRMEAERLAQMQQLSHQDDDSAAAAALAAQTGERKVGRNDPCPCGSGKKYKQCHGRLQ
Chain of Chromo domain-containing protein 1 (Saccharomyces cerevisiae (strain ATCC 204508 / S288c) (Baker's yeast)) (P32657 whole entry, the tested form may be a part): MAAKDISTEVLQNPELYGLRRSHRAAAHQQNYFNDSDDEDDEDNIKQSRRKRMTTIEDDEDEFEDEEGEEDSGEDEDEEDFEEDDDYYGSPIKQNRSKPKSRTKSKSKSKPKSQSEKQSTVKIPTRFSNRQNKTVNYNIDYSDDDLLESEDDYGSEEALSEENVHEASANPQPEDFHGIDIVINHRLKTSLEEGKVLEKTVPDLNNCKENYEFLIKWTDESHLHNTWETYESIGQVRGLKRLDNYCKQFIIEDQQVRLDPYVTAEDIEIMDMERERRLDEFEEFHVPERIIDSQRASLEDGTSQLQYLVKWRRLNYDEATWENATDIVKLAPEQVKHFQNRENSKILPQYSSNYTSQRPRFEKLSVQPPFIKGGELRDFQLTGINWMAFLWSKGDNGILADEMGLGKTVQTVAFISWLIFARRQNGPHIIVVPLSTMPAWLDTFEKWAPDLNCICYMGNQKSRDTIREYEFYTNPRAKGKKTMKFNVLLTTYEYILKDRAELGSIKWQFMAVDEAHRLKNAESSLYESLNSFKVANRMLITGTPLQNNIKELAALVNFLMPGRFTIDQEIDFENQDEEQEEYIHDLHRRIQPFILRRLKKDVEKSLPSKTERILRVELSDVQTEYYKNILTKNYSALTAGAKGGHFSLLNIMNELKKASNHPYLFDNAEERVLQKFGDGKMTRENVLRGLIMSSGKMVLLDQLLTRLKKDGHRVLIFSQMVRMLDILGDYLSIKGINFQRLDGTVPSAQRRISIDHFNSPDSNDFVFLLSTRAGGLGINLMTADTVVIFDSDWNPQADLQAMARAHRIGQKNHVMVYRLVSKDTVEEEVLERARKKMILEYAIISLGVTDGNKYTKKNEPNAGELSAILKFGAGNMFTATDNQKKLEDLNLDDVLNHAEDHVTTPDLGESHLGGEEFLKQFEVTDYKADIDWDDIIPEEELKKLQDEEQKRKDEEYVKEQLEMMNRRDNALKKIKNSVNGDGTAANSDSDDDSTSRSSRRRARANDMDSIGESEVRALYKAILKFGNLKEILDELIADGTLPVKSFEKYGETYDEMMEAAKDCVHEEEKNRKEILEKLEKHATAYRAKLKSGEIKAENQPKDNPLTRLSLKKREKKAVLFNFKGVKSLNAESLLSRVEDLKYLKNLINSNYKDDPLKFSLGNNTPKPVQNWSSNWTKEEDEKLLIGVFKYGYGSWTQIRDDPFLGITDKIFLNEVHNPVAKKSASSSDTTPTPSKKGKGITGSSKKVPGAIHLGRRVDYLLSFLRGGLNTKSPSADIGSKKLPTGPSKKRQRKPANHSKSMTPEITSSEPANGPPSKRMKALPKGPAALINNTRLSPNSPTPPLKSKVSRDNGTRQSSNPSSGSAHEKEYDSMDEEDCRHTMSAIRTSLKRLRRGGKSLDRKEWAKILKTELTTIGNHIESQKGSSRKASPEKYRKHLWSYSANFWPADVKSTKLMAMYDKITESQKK

In the case of `CCC(=O)NCC(=O)NCc1cc(Br)ccc1OC(F)F`, the Percent Effect in experiment [1] was -3.84%; in experiment [2], 18.7%; in experiment [3], -6.58%; in experiment [4], 53.5%; in the experiment on Trypanosoma cruzi, 3.41%; in experiment [5], 18.8%. For the same compound, the Percent Effect in experiment [6] is 7.15%; in the experiment listed under Homo sapiens, -3.97%; in experiment [7], 7.1%; in experiment [8] it was 18.5%; in experiment [9] it was -8.96%.

Turning to `CC(C)c1nnc2n1CCN(CC(=O)Nc1sccc1C#N)C2`, the Percent Effect was -8.13% in [1]; 7.89% in experiment [2]; -4.21% in experiment [3]; -3.31% in experiment [4]; -3.83% in the experiment with Trypanosoma cruzi; 1.08% in [5]. Further, the Percent Effect in experiment [6] is -3.13%; in the experiment filed under Homo sapiens, -0.485%; in [7] it was -2.46%; in [8] it was -6.17%; in experiment [9], 3.89%.

Turning to `CCc1nc(CN2CCCC(NCc3nnc(C4CC4)o3)C2)no1` (stereo unspecified), the Percent Effect in experiment [1] was -2.45%; in experiment [2], 18.2%; in experiment [3] it was 3.2%; in experiment [4], -12.1%; in the experiment with Trypanosoma cruzi, 1.67%; in experiment [5], -0.632%. Further, the Percent Effect in experiment [6] was 10.4%; in the experiment listed under Homo sapiens it was -0.806%; in experiment [7], 11.4%; in experiment [8], 25.9%; in experiment [9], -21.2%.

Take `O=C1COC2(COCCN(Cc3cccnc3)C2)CN1c1ccoc1` (stereo unspecified): the Percent Effect in experiment [1] was -0.625%; in experiment [2], 5.2%; in experiment [3] it was 2.84%; in experiment [4] it was 0.684%; with Trypanosoma cruzi, -10.6%; in [5], 7.1%. In addition, the Percent Effect in experiment [6] is 4.87%; in the experiment listed under Homo sapiens, 8.52%; in experiment [7], 0%; in [8], 1.28%; in experiment [9] it was -1.12%.

As for `COc1c(CNC(c2nccn2C)C(C)C)c(C)nn1C` (stereo unspecified), the Percent Effect in [1] is 1.37%; in experiment [2] it was -5.26%; in experiment [3] it was 0.924%; in [4], 13.8%; in the experiment with Trypanosoma cruzi, -2.07%; in experiment [5], -2.68%. The Percent Effect was 2.84% in experiment [6]; -7.86% in the experiment filed under Homo sapiens; 6.37% in experiment [7]; 0% in [8]; 4.67% in experiment [9].

`CCN1CC2(CC1=O)CN(Cc1ccco1)CCN(C(=O)N(C)C)C2` (stereo unspecified): the Percent Effect is -0.643% in experiment [1]; 2.74% in experiment [2]; 1.96% in experiment [3]; 9.02% in experiment [4]; -1.39% in the experiment with Trypanosoma cruzi; 4.39% in [5]. Further, the Percent Effect is 6.59% in experiment [6]; -2.04% in the experiment filed under Homo sapiens; 5.21% in experiment [7]; 11.1% in experiment [8]; 0.322% in experiment [9].

As to `COc1ccccc1CCNC(=O)CN1CCCC1c1noc(C)n1` (stereo unspecified), the Percent Effect in experiment [1] was -1.65%; in experiment [2], 2.63%; in experiment [3] it was 3.18%; in experiment [4], 11.8%; in the experiment on Trypanosoma cruzi, -1.69%; in experiment [5], 1.53%. Further, the Percent Effect in experiment [6] is 12.9%; in the experiment listed under Homo sapiens, 5.32%; in experiment [7], 4.41%; in [8] it was 17.1%; in experiment [9], -5.97%.

With `CCOc1ccc(CC(=O)N2CCN(c3nccn3C)CC2)cc1`, the Percent Effect is -0.699% in experiment [1]; 13% in [2]; 1.57% in experiment [3]; 3.44% in experiment [4]; -5.62% in the experiment with Trypanosoma cruzi; -7.1% in experiment [5]. Besides, the Percent Effect in [6] is 18.6%; in the experiment filed under Homo sapiens it was 9.26%; in experiment [7], 4.23%; in experiment [8] it was 14.1%; in [9], -6.41%.

As to `CC(C)c1nn(C)c(Cl)c1CNCC(O)c1cccc(F)c1` (stereo unspecified), the Percent Effect in experiment [1] is -7.69%; in [2], 5.2%; in experiment [3], -1.22%; in [4] it was -3.98%; with Trypanosoma cruzi it was 7.35%; in experiment [5], -2.32%. Moreover, the Percent Effect in experiment [6] was 15.8%; in the experiment listed under Homo sapiens it was 4.38%; in experiment [7], 7.62%; in experiment [8], 30.6%; in experiment [9], -7%.

Take `O=C(Cc1ccccc1F)N1CCN(C(=O)c2ccoc2)CC1`: the Percent Effect in [1] is -1.97%; in [2] it was 7.89%; in [3] it was 7.43%; in [4] it was -1.79%; with Trypanosoma cruzi, -2.04%; in experiment [5], -23.7%. Further, the Percent Effect in experiment [6] was 22.5%; in the experiment filed under Homo sapiens it was -4.65%; in experiment [7] it was 9.57%; in experiment [8], 18.2%; in experiment [9] it was -2.49%.

In the case of `Cc1ccc(C(=O)N2Cc3ccccc3C2)cc1N1CCNC1=O`, the Percent Effect was -6.25% in experiment [1]; 2.67% in experiment [2]; 0.516% in experiment [3]; 9.14% in experiment [4]; 7.89% in the experiment with Trypanosoma cruzi; -3.12% in experiment [5]. Also, the Percent Effect is 16.2% in [6]; -13.9% in the experiment filed under Homo sapiens; 7.1% in experiment [7]; 13.6% in experiment [8]; -6.92% in experiment [9].

Source of the values: ChEMBL document CHEMBL3988442, “University of Dundee, Small-Polar-MMV Screening Library” (2021).
